# Test results from patent US20210230599, “STEM-LOOP COMPOSITIONS AND METHODS FOR INHIBITING INTERLEUKIN-8” (VITRISA THERAPEUTICS, INC., published 2021).
# Biological target: Interleukin-8 (IL8, CXCL8), C-terminal His-tagged (Homo sapiens, UniProt P10145 SEQ:1-72)
# Assay: competition; competition TR-FRET; Aptamer 116 variant
# Details: tags: C-terminal His (Sino Biological); stem-loop; ssRNA; 2'-F G except 2'-OMe G at X (CGGU-GGGA-AACGU-GAGAU-GGXUU-GCCG); 2'-OMe A,C,U; 5' C6NH2; 3' idT
# Text: 2′OMe modifications may impart higher duplex stability, increased metabolic stability in serum and vitreous, and may have greater coupling efficiency during synthesis compared to 2′F-containing nucleotides. The use of these nucleotides may also avoid the potential loss of the 2′F group during production, which can happen during deprotection steps and exposure to heat. To probe the effect of 2′F-G to 2′OMe-G substitution on target binding, variants of Aptamer 116 and 212 were synthesized where 2′F-G was selectively substituted with 2′OMe-G (Table 49) and assayed for activity by competition TR-FRET using ALEXA FLUOR® 647-labeled parent Aptamer 212. 2′OMe-G replacements were well tolerated in all positions of stem S1 (Aptamers 242-248).
row,Sequence,binding signal
1,CGGUGGGAAACGUGAGAUGGGUUGCCG [listing 1 of 4 here],> 10 fold worse than Aptamer 212

# Same assay, conditions: tags: C-terminal His (Sino Biological); stem-loop; ssRNA; 2'-F G except 2'-OMe G at X (CGGU-GGGA-AACGU-GAGAU-GXGUU-GCCG); 2'-OMe A,C,U; 5' C6NH2; 3' idT
row,Sequence,binding signal
1,CGGUGGGAAACGUGAGAUGGGUUGCCG [listing 2 of 4 here],> 10 fold worse than Aptamer 212

# Same assay, conditions: tags: C-terminal His (Sino Biological); stem-loop; ssRNA; 2'-F G except 2'-OMe G at X (CGGU-GGGA-AACGU-GAGAU-XGGUU-GCCG); 2'-OMe A,C,U; 5' C6NH2; 3' idT
row,Sequence,binding signal
1,CGGUGGGAAACGUGAGAUGGGUUGCCG [listing 3 of 4 here],> 10 fold worse than Aptamer 212

# Same assay, conditions: tags: C-terminal His (Sino Biological); stem-loop; ssRNA; 2'-F G except 2'-OMe G at X (CGGU-GGGA-AACXU-GAGAU-GGGUU-GCCG); 2'-OMe A,C,U; 5' C6NH2; 3' idT
row,Sequence,binding signal
1,CGGUGGGAAACGUGAGAUGGGUUGCCG [listing 4 of 4 here],> 10 fold worse than Aptamer 212
